The values that follow come from the supplement of paper PMC9262897, “Low-cost anti-mycobacterial drug discovery using engineered E. coli” (Nature Communications, 2022).

Structures can show the parent of a compound that is named as a salt. ± gives the standard deviation of the averaged measurements.

Assay in all cases: growth (OD600 after 10 h); higher = more growth (less inhibition)
Assay [1] relates to E. coli TESEC Alr+ wild-type control. As to conditions: compound 0.1 mM; raw OD600 reference: median of DMSO wells 0.241, cell-free background 0.041. The method, then:
(§1)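 TESEC Mtb Alr E. coli, or the Alr+ wild-type control, in 384-well plates with Prestwick library compounds at 0.1 mM and 1% DMSO, across arabinose induction levels of 1E3 to 1E7 nM. Growth is read as OD600 after 10 h at 37 °C in triplicate biological replicates.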

Assay [2] has as its system E. coli TESEC Mtb Alr. The note with it: compound 0.1 mM. The method, then:
as §1

The subject of a further assay is E. coli TESEC Mtb Asd. The note with it: compound 0.1 mM. The method, then:
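TESEC E. coli strains in which the native enzyme is deleted and replaced by arabinose-inducible Mtb Asd, DapB, CysH or TrpD, each grown in its selective medium. Strains were screened against the Prestwick library at 0.1 mM and 1% DMSO in 384-well format at low and high arabinose induction. Growth is read as OD600 after 10 h in triplicate.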

Assay [3] concerns E. coli TESEC Alr+ wild-type control. The note with it: compound 0.1 mM; raw OD600 reference: median of DMSO wells 0.49, cell-free background 0.052. The method, then:
(§2)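 TESEC Mtb Alr E. coli (ΔaraC ΔtolC ΔentC Δalr ΔdadX, arabinose-inducible Mtb Alr) or the Alr+ wild-type control strain, grown in defined M9-fructose medium without D-alanine in 96-well plates with Prestwick library compounds at 0.1 mM and 1% DMSO. Low Alr induction is 0.1 µM arabinose and high induction is 10 mM arabinose.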

Assay [4] has as its system E. coli TESEC Mtb Alr. The note with it: compound 0.1 mM. The method, then: as §2
This is another data set of the same source.

The mark [5] stands for this setting: arabinose 1000 nM, raw OD600 reference: median of DMSO wells 0.294, cell-free background 0.041.
The mark [6] stands for this setting: arabinose 10000 nM, raw OD600 reference: median of DMSO wells 0.264, cell-free background 0.041.
The mark [7] stands for this setting: arabinose 100000 nM, raw OD600 reference: median of DMSO wells 0.201, cell-free background 0.041.
Where [8] appears, read: arabinose 1000000 nM, raw OD600 reference: median of DMSO wells 0.193, cell-free background 0.041.
Setting [9] is: arabinose 10000000 nM, raw OD600 reference: median of DMSO wells 0.146, cell-free background 0.041.
The mark [10] stands for this setting: arabinose induction (level): High, raw OD600 reference: median of DMSO wells 0.331, cell-free background 0.041.
The mark [11] stands for this setting: arabinose induction (level): Low, raw OD600 reference: median of DMSO wells 0.417, cell-free background 0.041.
[12] abbreviates: arabinose 100 nM, raw OD600 reference: median of DMSO wells 0.413, cell-free background 0.052.
[13] abbreviates: arabinose 10000000 nM, raw OD600 reference: median of DMSO wells […], cell-free background 0.052.

In the case of `O=C(O)c1cccnc1` [Niacin], the growth in assay [1] was 0.28 ± 0.0091; in the assay on E. coli TESEC Mtb Alr [2] (setting [5]), 0.346 ± 0.021; in the assay with E. coli TESEC Mtb Alr [2] (setting [6]), 0.304 ± 0.0045; with E. coli TESEC Mtb Alr [2] (setting [7]) it was 0.243 ± 0.0028; in the assay on E. coli TESEC Mtb Alr [2] (setting [8]), 0.238 ± 0.0034; with E. coli TESEC Mtb Alr [2] (setting [9]), 0.152 ± 0.0078. Also, the growth in the assay with E. coli TESEC Mtb Asd (setting [10]) turned out to be 0.397 ± 0.019; in the assay with E. coli TESEC Mtb Asd (setting [11]) it was 0.461 ± 0.0099; in assay [3], 0.522 ± 0.086; with E. coli TESEC Mtb Alr [4] (setting [12]) it was 0.423 ± 0.028; in the assay with E. coli TESEC Mtb Alr [4] (setting [13]) it was 0.431 ± 0.014.

On to `CC[C@H](C)C(=O)O[C@H]1C[C@H](O)C=C2C=C[C@H](C)[C@H](CC[C@@H](O)C[C@@H](O)CC(=O)O)[C@H]21` [Pravastatin], for which the growth in assay [1] is 0.229 ± 0.013; in the assay on E. coli TESEC Mtb Alr [2] (setting [5]), 0.309 ± 0.0081; in the assay on E. coli TESEC Mtb Alr [2] (setting [6]), 0.297 ± 0.013; in the assay with E. coli TESEC Mtb Alr [2] (setting [7]) it was 0.222 ± 0.024; in the assay with E. coli TESEC Mtb Alr [2] (setting [8]), 0.185 ± 0.019; in the assay on E. coli TESEC Mtb Alr [2] (setting [9]), 0.152 ± 0.0073. Also, the growth with E. coli TESEC Mtb Asd (setting [10]) was determined as 0.323 ± 0.015; with E. coli TESEC Mtb Asd (setting [11]), 0.37 ± 0.059; in assay [3], 0.455 ± 0.03; in the assay on E. coli TESEC Mtb Alr [4] (setting [12]), 0.4188 ± 0.0036; in the assay on E. coli TESEC Mtb Alr [4] (setting [13]), 0.337 ± 0.026.

Turning to `CCN1CCCC1CNC(=O)c1cc(S(=O)(=O)CC)c(N)cc1OC` (configuration not stated) [Amisulpride], the growth in assay [1] was 0.235 ± 0.0063; in the assay on E. coli TESEC Mtb Alr [2] (setting [5]) it was 0.3 ± 0.011; in the assay with E. coli TESEC Mtb Alr [2] (setting [6]), 0.253 ± 0.005; in the assay with E. coli TESEC Mtb Alr [2] (setting [7]), 0.251 ± 0.025; with E. coli TESEC Mtb Alr [2] (setting [8]), 0.169 ± 0.003; in the assay with E. coli TESEC Mtb Alr [2] (setting [9]), 0.16 ± 0.0017. For the same compound, the growth in the assay on E. coli TESEC Mtb Asd (setting [10]) was found to be 0.332 ± 0.093; in the assay on E. coli TESEC Mtb Asd (setting [11]), 0.377 ± 0.067; in assay [3] it was 0.578 ± 0.046; in the assay with E. coli TESEC Mtb Alr [4] (setting [12]), 0.408 ± 0.011; in the assay with E. coli TESEC Mtb Alr [4] (setting [13]), 0.3237 ± 0.0029.

`Cn1c(=O)c2c(ncn2C)n(C)c1=O` [Caffeine]: the growth in assay [1] was found to be 0.233 ± 0.0046; with E. coli TESEC Mtb Alr [2] (setting [5]), 0.28 ± 0.0091; in the assay with E. coli TESEC Mtb Alr [2] (setting [6]), 0.277 ± 0.0046; with E. coli TESEC Mtb Alr [2] (setting [7]) it was 0.2 ± 0.016; with E. coli TESEC Mtb Alr [2] (setting [8]), 0.215 ± 0.0057; in the assay on E. coli TESEC Mtb Alr [2] (setting [9]), 0.14 ± 0.0044. Moreover, the growth with E. coli TESEC Mtb Asd (setting [10]) was determined as 0.304 ± 0.065; with E. coli TESEC Mtb Asd (setting [11]), 0.352 ± 0.11; in assay [3] it was 0.617 ± 0.065; in the assay with E. coli TESEC Mtb Alr [4] (setting [12]) it was 0.412 ± 0.0085; in the assay on E. coli TESEC Mtb Alr [4] (setting [13]), 0.369 ± 0.006.

Turning to `COc1ccc2[nH]cc(CCNC(C)=O)c2c1` [Melatonin], the growth in assay [1] is 0.246 ± 0.0061; in the assay on E. coli TESEC Mtb Alr [2] (setting [5]) it was 0.29 ± 0.0068; in the assay on E. coli TESEC Mtb Alr [2] (setting [6]), 0.27 ± 0.005; in the assay on E. coli TESEC Mtb Alr [2] (setting [7]) it was 0.204 ± 0.029; in the assay on E. coli TESEC Mtb Alr [2] (setting [8]), 0.183 ± 0.0071; in the assay on E. coli TESEC Mtb Alr [2] (setting [9]) it was 0.1406 ± 0.0012. Moreover, the growth is 0.252 ± 0.066 in the assay with E. coli TESEC Mtb Asd (setting [10]); 0.348 ± 0.11 in the assay on E. coli TESEC Mtb Asd (setting [11]); 0.521 ± 0.086 in assay [3]; 0.409 ± 0.01 in the assay on E. coli TESEC Mtb Alr [4] (setting [12]); 0.354 ± 0.013 with E. coli TESEC Mtb Alr [4] (setting [13]).

On to `CC(=O)OCC1=C(C(=O)O)N2C(=O)[C@@H](NC(=O)Cc3cccs3)[C@H]2SC1` [Cephalothin sodium salt], for which the growth in assay [1] came out at 0.305 ± 0.0066; in the assay on E. coli TESEC Mtb Alr [2] (setting [5]), 0.334 ± 0.017; in the assay on E. coli TESEC Mtb Alr [2] (setting [6]), 0.209 ± 0.0072; in the assay with E. coli TESEC Mtb Alr [2] (setting [7]), 0.283 ± 0.03; in the assay with E. coli TESEC Mtb Alr [2] (setting [8]) it was 0.172 ± 0.0079; in the assay on E. coli TESEC Mtb Alr [2] (setting [9]), 0.174 ± 0.0022. Besides, the growth in the assay on E. coli TESEC Mtb Asd (setting [10]) is 0.421 ± 0.021; in the assay on E. coli TESEC Mtb Asd (setting [11]), 0.421 ± 0.058; in assay [3], 0.447 ± 0.04; with E. coli TESEC Mtb Alr [4] (setting [12]), 0.332 ± 0.027; in the assay on E. coli TESEC Mtb Alr [4] (setting [13]), 0.35 ± 0.015.

Regarding `C[N+]1(C)CCC(OC(=O)C(O)(c2ccccc2)C2CCCC2)C1` (configuration not stated) [Glycopyrrolate], the growth came to 0.223 ± 0.0096 in assay [1]; 0.301 ± 0.0095 in the assay with E. coli TESEC Mtb Alr [2] (setting [5]); 0.267 ± 0.0065 with E. coli TESEC Mtb Alr [2] (setting [6]); 0.185 ± 0.021 in the assay on E. coli TESEC Mtb Alr [2] (setting [7]); 0.1866 ± 0.001 in the assay on E. coli TESEC Mtb Alr [2] (setting [8]); 0.138 ± 0.0078 with E. coli TESEC Mtb Alr [2] (setting [9]). In addition, the growth in the assay with E. coli TESEC Mtb Asd (setting [10]) was determined as 0.337 ± 0.055; in the assay on E. coli TESEC Mtb Asd (setting [11]), 0.425 ± 0.04; in assay [3] it was 0.575 ± 0.12; with E. coli TESEC Mtb Alr [4] (setting [12]), 0.408 ± 0.0092; in the assay on E. coli TESEC Mtb Alr [4] (setting [13]) it was 0.335 ± 0.014.
